A short description of experiment [1]: NCI Yeast Anticancer Drug Screen. Data for the rad50 strain (AID 155).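 Also: 0% = growth of vehicle-only cultures of the same strain.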 The note with it: S. cerevisiae rad50 strain growth inhibition; at 50.0 µM; active compounds read high. The gist of the method: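 A DNA repair-deficient yeast mutant serves as the test organism; compound-induced growth inhibition is calculated against vehicle-treated cells.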
The nature of experiment [2]: NCI Yeast Anticancer Drug Screen. Data for the mec2-1 strain (AID 157). The note with it: S. cerevisiae mec2-1 strain, at 50.0 µM, active compounds read high. Summed up:
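Cells of the genetically defined mec2-1 yeast strain are incubated with test compound. Inhibition of growth is calculated against vehicle-treated controls.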

Experiment [3] is described as follows: NCI Yeast Anticancer Drug Screen. Data for the sgs1 mgt1 strain (AID 161).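 Also: 0% = growth of cultures given vehicle only.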 As to conditions: S. cerevisiae sgs1 mgt1 strain, at 50.0 µM, active compounds read high. The gist of the method:
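Inhibition of yeast growth, normalised to vehicle-treated controls, is reported for a strain bearing genetic alterations in DNA damage repair.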

Experiment [4] can be described thus: NCI Yeast Anticancer Drug Screen. Data for the cln2 rad14 strain (AID 165).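 Also: 0% = growth equal to vehicle treated cultures.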 The note with it: S. cerevisiae cln2 rad14 strain, at 50.0 µM, active compounds read high. Summed up:
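The screen exposed genetically defined yeast (cln2 rad14) to test compounds and scored growth inhibition relative to vehicle-treated controls.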

Experiment [5] in a line: NCI Yeast Anticancer Drug Screen. Data for the bub3 strain (AID 167). As to conditions: S. cerevisiae bub3 mutant strain, at 50.0 µM, active compounds read high. The gist of the method:
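Inhibition values come from growth of compound-treated mutant yeast normalised to vehicle-treated controls.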

Experiment [6] can be described thus: NCI Yeast Anticancer Drug Screen. Data for the mlh1 rad18 strain (AID 175). The note with it: S. cerevisiae mlh1 rad18 strain growth inhibition; at 50.0 µM; active compounds read high. Summed up:
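Compound-treated yeast growth, normalised to vehicle controls. Strain bears defined DNA repair mutations.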

About 79,000 compounds went through this panel and 15% of them were active in at least one assay; those are over-represented in the sample as a whole. Values without a mark were called inactive. Calls of active or inactive are those of the source. Rule as the data show it: active = growth inhibition above about 70%; inactive = the rest.

Turning to `COc1ccc2c(c1)c1c3c(ccc4ncn2c43)N(CCN(C)C)CCN=1`, the growth inhibition in experiment [1] is -27.1%; in experiment [2], -26.1%; in experiment [3], -9.25%; in experiment [4] it was -6.3%; in experiment [5], 1.4%; in experiment [6] it was -37.6%.
On to `Cc1cc(N)ccc1N=Nc1ccc(S(=O)(=O)CCOS(=O)(=O)O)cc1`, for which the growth inhibition is 10.9% in experiment [1]; -7.5% in experiment [2]; -6.8% in experiment [3]; -4.65% in experiment [4]; -37.1% in experiment [5]; -74.7% in experiment [6].
Take `Cl[Si]1(Cl)Oc2ccccc2O[Si](Cl)(Cl)Oc2ccccc2O1`: the growth inhibition was 16.2% in experiment [1]; 10.6% in experiment [2]; 8.35% in experiment [3]; 28.6% in experiment [4]; 3.7% in experiment [5]; 10.2% in experiment [6].
For the molecule `CCCc1c(O)ccc(C)c1C`, the growth inhibition is 14.6% in experiment [1]; 2.5% in experiment [2]; 1.1% in experiment [3]; -36.2% in experiment [4]; -7.35% in experiment [5]; 32.4% in experiment [6].
For `O=[N+]([O-])c1cccc2cnccc12`, the growth inhibition in experiment [1] was -7.25%; in experiment [2], 22.4%; in experiment [3], 3.9%; in experiment [4], -21.1%; in experiment [5] it was 5.5%; in experiment [6], 17.6%.
For `CCC(c1ccc(O)cc1)c1cc2c(cc1OCC(=O)OC)OCO2` (stereo unspecified), the growth inhibition in experiment [1] was -5.1%; in experiment [2] it was -9.3%; in experiment [3] it was -4.65%; in experiment [4] it was -6.75%; in experiment [5] it was 0.65%; in experiment [6], 10.2%.
On to `C/C=C(\CC)C(C#N)(CCC)C(=O)OCC` (stereo unspecified), for which the growth inhibition in experiment [1] is -10.2%; in experiment [2], -17.6%; in experiment [3] it was -21.2%; in experiment [4], -9%; in experiment [5], -33.1%; in experiment [6] it was -17.6%.
With `Cc1ccc(NCC#N)cc1`, the growth inhibition in experiment [1] is 27.1%; in experiment [2] it was 15.2%; in experiment [3], -1.1%; in experiment [4], -12.6%; in experiment [5], 15.4%; in experiment [6], 36.5%.
As for `Cc1cc(Br)cc2c1NC(=O)C(C)C2C` (stereo unspecified), the growth inhibition in experiment [1] is -2.95%; in experiment [2] it was 12.7%; in experiment [3], -24.6%; in experiment [4], -8.95%; in experiment [5] it was -3.35%; in experiment [6], 1.1%.
With `COC(=O)CC(NC(=O)C(Cc1cncn1C(=O)OCc1ccccc1)NC(=O)OCc1ccccc1)C(=O)O` (stereo unspecified), the growth inhibition in experiment [1] was 10.2%; in experiment [2] it was 3.25%; in experiment [3] it was 0.45%; in experiment [4] it was 6.8%; in experiment [5], 0.05%; in experiment [6], -4.55%.
Turning to `CC1=C(C(=O)Nc2ccccc2C)C(c2ccc(C3C(C(=O)Nc4ccccc4C)=C(C)NC(C)=C3C(=O)Nc3ccccc3C)cc2)C(C(=O)Nc2ccccc2C)=C(C)N1`, the growth inhibition in experiment [1] was 65.7%; in experiment [2] it was 65%; in experiment [3] it was 61.2%; in experiment [4], 47.8%; in experiment [5], 21.6%; in experiment [6] it was 84.6% (active).
For the molecule `Cc1ccc(NC(=O)CCC(NS(=O)(=O)c2ccc(C)cc2)C(=O)O)cc1` (stereo unspecified), the growth inhibition in experiment [1] was 26.4%; in experiment [2], 17.5%; in experiment [3], 25.6%; in experiment [4] it was 18.6%; in experiment [5] it was -1.1%; in experiment [6], 42.1%.
`COc1ccc(C(=O)C(C)C(O)C(=O)O)c(O)c1C` (stereo unspecified): the growth inhibition in experiment [1] was 8.15%; in experiment [2], 14.9%; in experiment [3], -1.25%; in experiment [4], 2%; in experiment [5], -16.5%; in experiment [6], 9.15%.
Regarding `CC(C)(C)C(=O)CC(=O)C(F)(F)C(F)(F)C(F)(F)F.CC(C)(C)C(=O)CC(=O)C(F)(F)C(F)(F)C(F)(F)F.CC(C)(C)C(=O)CC(=O)C(F)(F)C(F)(F)C(F)(F)F.[Eu]`, the growth inhibition was 9.65% in experiment [1]; 39.4% in experiment [2]; 21.2% in experiment [3]; 39.5% in experiment [4]; 39.8% in experiment [5]; -1.2% in experiment [6].
Regarding `CC(N)c1ccc2ccccc2c1O` (stereo unspecified), the growth inhibition was -3.95% in experiment [1]; -7.05% in experiment [2]; 8.8% in experiment [3]; -11.2% in experiment [4]; -6% in experiment [5]; 8.05% in experiment [6].
For the molecule `COc1ccc(/C=C2\Oc3cc(OC(C)=O)ccc3C2=O)cc1`, the growth inhibition in experiment [1] is -66.9%; in experiment [2], -44.6%; in experiment [3], -15.2%; in experiment [4], 12.2%; in experiment [5] it was -14.6%; in experiment [6], -21.8%.
In the case of `CCN(CC)C(N)=Nc1cc2ccccc2c2ccccc12`, the growth inhibition in experiment [1] is -16.5%; in experiment [2] it was -22.8%; in experiment [3], -16.9%; in experiment [4], -45.5%; in experiment [5], 8.55%; in experiment [6], 5.25%.
For the molecule `CC(C)=C(CO)CCC(C)C`, the growth inhibition in experiment [1] was -9.3%; in experiment [2] it was -22.9%; in experiment [3], -10.4%; in experiment [4] it was 16.9%; in experiment [5], 6.65%; in experiment [6], -0.05%.
Turning to `O=C1c2ccc(=O)[nH]c2C(=O)C2CC3=C(CCCC3)CC12` (stereo unspecified), the growth inhibition in experiment [1] is 20.4%; in experiment [2] it was 24.6%; in experiment [3] it was 59.5%; in experiment [4], -71.1%; in experiment [5], 42.5%; in experiment [6] it was 44.5%.
Regarding `Cc1ccc(NC(=O)C(Br)C(Br)c2ccccc2)cc1Cl` (stereo unspecified), the growth inhibition in experiment [1] was 94.2% (active); in experiment [2] it was 95.8% (active); in experiment [3], 96.6% (active); in experiment [4], 95.2% (active); in experiment [5] it was 94.7% (active); in experiment [6] it was 95.8% (active).
Take `C=C1c2cc3c(cc2CC12Cc1cc4c(cc1C2=O)CCC4)CCC3` (stereo unspecified): the growth inhibition in experiment [1] was 20.2%; in experiment [2], 22%; in experiment [3] it was 11.3%; in experiment [4], 24.1%; in experiment [5], 46.8%; in experiment [6] it was 16%.

Source of the values: PubChem BioAssay (NCI).
